From PubChem BioAssay
The list is not random: actives were taken first. Their share in the collection is about 6.9%.
MCF10A rereplic = inducers of DNA re-replication in MCF 10A breast cells; MCF 10A DNA re-replication, Hoechst nuclear intensity, 48 h; Potency, µM (top dose mostly 46.1 µM), inactives show at the highest dose activity, positive = re-replication, usual class: activators; 2.9% of 350,000 active; AID 624296; note: potency is the fitted concentration of half-maximal effect; % of control where 0% means no effect; nearly all actives have a fitted effect of over 50% in size
Giardia killer = Giardia lamblia killing; Giardia lamblia trophozoite viability; activity change, % at 7.66 µM, hits read low; 0.15% of 340,000 active; in the data active = activity change below about -80%; inconclusive = between about -30% and that limit;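 note: parasites exposed to compound for two days anaerobically before the ATP read; % is set by controls: 0 for no effect and ±100 for the full control effect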
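Anaerobic 48 hrs incubation at 37 deg C of 100 trophozoites/well with test compounds; ATPLite 1-Step luminescence, 15-30 min RT, reports cellular ATP as viability.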
Vif-APOBEC3F blk = Vif-A3F binding inhibition; HeLa A3F-eYFP + Vif (tagged APOBEC3F with the HIV-1 protein that degrades it), YFP fluorescence increase; AID 602313; 0.2% of 390,000 active; Potency, µM (highest dose often 46.1 µM), for the others: at the top dose activity, negative = active; note: potency is the fitted concentration of half-maximal effect; % of control where 0% means no effect; nearly all actives have a fitted effect of over 65% in size
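HeLa cells stably expressing A3F-eYFP plus Vif, plated and incubated overnight at 37 deg C, then exposed to compounds overnight at 37 deg C. Blocked degradation read as raised yellow fluorescence (Ex 488/Em 500-530).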
SW480 rereplic = induces DNA re-replication in SW480 colon adenocarcinoma cells. AID 624297. 1.8% of 340,000 active. Potency, µM (top dose mostly 46.1 µM), for the others: top-dose re-replication activation, hits mostly activators. SW480 DNA re-replication, Hoechst DNA content imaging, 48 h; note: potency is the fitted concentration of half-maximal effect; % of control where 0% means no effect; nearly all actives have a fitted effect of over 55% in size
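SW480 cells exposed to compounds for 48 hr at 37 C, 5% CO2, then Hoechst-stained 40 min. Nuclear DNA content imaged by fluorescence scanning (405 nm excitation, 500-530 nm emission); re-replication scored as increased high-intensity nuclei.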
IL1B secr inh = inflammasome signaling inhibition, IL-1 beta readout; THP-1 LPS/ATP IL-1B secretion, AlphaLISA, 16 h; hits give low values; activity change, % at 57.5 µM; 4.7% of 360,000 active; AID 743279; in the data active = activity change below about -50%; inconclusive = mostly about -30% to -49%; note: % is set by controls: 0 for no effect and ±100 for the full control effect
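Secreted IL-1B measured by AlphaLISA bead assay after 16 h compound exposure of THP-1 cells; compounds (final up to 57.5 uM) added 1 h before LPS (250 ng/mL) and ATP (1.25 mM) stimulation; lower signal means less secretion.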
Vif-A3G inh = Vif-A3G binding inhibition; 0.076% of 410,000 active; AID 602310; Q9HC16; HeLa A3G-eYFP + Vif (tagged APOBEC3G with the HIV-1 protein that degrades it), YFP fluorescence, overnight; Potency, µM (doses to about 46.1 µM), without a hit: top-dose activity, negative = active, usual class: inhibitors; note: potency is the fitted concentration of half-maximal effect; % is set by controls: 0 for no effect and ±100 for the full control effect; nearly all actives have a fitted effect of over 60% in size
Target sequence (Q9HC16 whole entry, looked up): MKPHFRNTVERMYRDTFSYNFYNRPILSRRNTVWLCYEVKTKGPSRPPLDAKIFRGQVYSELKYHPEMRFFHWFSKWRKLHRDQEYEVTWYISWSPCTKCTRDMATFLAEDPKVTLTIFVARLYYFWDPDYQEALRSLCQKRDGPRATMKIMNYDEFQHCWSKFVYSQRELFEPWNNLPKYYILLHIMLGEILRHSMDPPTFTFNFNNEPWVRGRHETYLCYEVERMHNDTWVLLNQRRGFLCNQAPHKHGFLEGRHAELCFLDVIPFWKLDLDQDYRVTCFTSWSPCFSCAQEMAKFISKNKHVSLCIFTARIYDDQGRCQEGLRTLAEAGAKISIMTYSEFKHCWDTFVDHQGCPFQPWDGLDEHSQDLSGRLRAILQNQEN
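HeLa cells stably expressing Vif and C-terminally eYFP-tagged A3G, seeded overnight at 37 deg C, then exposed to compound by pintool overnight at 37 deg C. Rise in yellow fluorescence (Ex 488/Em 500-530, Acumen) marks blocked Vif-driven A3G degradation.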
Numbers without * were called inactive; u = inconclusive; x = not tested or not shown; ! = not active in a repeat; [ ] = remark or other dose. Unless noted, calls come from the whole dose curve; as a rule, active = well fitted curve in the direction sought with a large enough effect; inconclusive = small, poorly fitted or top-dose-only effect, or another doubt; inactive = no such curve, though single readings can be large; an effect the other way counts as inactive or inconclusive.

SMILES	MCF10A rereplic	Giardia killer	Vif-APOBEC3F blk	SW480 rereplic	IL1B secr inh	Vif-A3G inh
Cn1c(=O)c2c(nc(NCc3ccco3)n2C/C=C/c2ccccc2)n(C)c1=O	u	12	-8%	u	-62*	-22%
COc1ccccc1C(=O)Nc1cc2c(cc1N1CCOCC1)n(C)c(=O)n2C	x	x	-2%	x	x	-3%
O=C(N[C@H]1C/C=C\C[C@@H](CC(=O)N(CCO)Cc2ccccc2)C(=O)NC[C@H](c2ccccc2)OC1=O)OCC1c2ccccc2-c2ccccc21	6.5µM*	u	u	5%	14	-11%
Cc1cc(C(C)(C)C)ccc1OCCOCCN1CCCC1	u	0	4%	8%	-21	1%
COc1ccccc1CNC(=O)C(NS(=O)(=O)c1ccc2c(c1)CCN2C(C)=O)C(C)C (centres undefined)	x	x	3%	x	x	2%
CN1CCCC(CN2c3ccccc3Sc3ccccc32)C1 (centres undefined)	-25%	9	0%	u	u	-1%
Cc1c(C(=O)Nc2ccc(Br)cc2)cnn1C	2%	-7	-3%	0%	17	3%
O=C1C=C(N2CCOCC2)c2ccccc2C1=O	u	18	20%	2.9µM*	-103*	3%
Cc1onc(-c2ccccc2)c1-c1ccnn1S(=O)(=O)c1ccc(Cl)cc1	-13%	-4	2%	-50%	x	-7%
CCOc1ccc2[nH]cc(C(=O)NCCc3ccccc3)c(=O)c2c1	u	-7	1%	u	-54*	0%
COc1cccc(NC2C=CS(=O)(=O)C2)c1 (centres undefined)	1%	-2	3%	-2%	-17	-2%
COc1cc(C(=O)NCCc2c[nH]c3ccccc23)ccc1OCc1c(C)noc1C	3%	2	4%	-6%	-77*	3%
Cc1ccccc1NC(=O)c1nc(SCc2ccccc2F)ncc1Cl	x	x	x	x	x	3%
CNC(=O)c1sc(N2N=C3/C(=C\c4ccccc4)CCCC3C2c2ccccc2)nc1C (centres undefined)	u	-3	-9%	8.2µM*	-11	-6%
COCCn1c(=O)sc2ccccc2c1=O	u	4	9%	-69%	65	4%
CC(C)CN(c1ccccc1)S(=O)(=O)c1nnc(NC(=O)C2CCCCC2)s1	x	x	1%	x	x	5%
C/C(=N\Nc1cc(N2CCOCC2)ncn1)c1cccc([N+](=O)[O-])c1	u	-21	-17%	19%	-21	-4%
COc1ccc(C(=O)NC(C)CCc2ccccc2)c(O)c1 (centres undefined)	u	-22	15%	-5%	-55*	1%
CNc1c(NC(=O)c2cc(OC)cc(OC)c2)c(=O)oc2ccccc12	x	x	-8%	x	x	2%
COc1ccc(-c2csc(-c3ccc(O)cc3)n2)cc1	15µM*	7	-5%	7.3µM*	19	u
COc1ccc(Nc2oc(-c3ccc(Cl)cc3)nc2C#N)cc1	16µM*	8	-22%	u	-15	u
CC(C)C[C@H]1CNC(=S)N1C[C@H]1CCCN1C[C@H](CC(C)C)N1C[C@H](Cc2ccc(O)cc2)N(CC2CCCCCC2)C1=S	x	x	x	x	-59*	-22%
O=C1C(Nc2ccccc2)=C/C(=N/S(=O)(=O)c2cccs2)c2ccccc21	3.3µM*	-8	4%	5.8µM*	-99*	-8%
NS(=O)(=O)c1ccc(-c2ccc(/C=N/Nc3ccc(C(=O)O)cc3)o2)cc1	15%	-6	3%	u	-4	-1%
COc1ccc(-c2cc(C)no2)cc1S(=O)(=O)NCc1cccs1	x	x	-9%	x	x	-17%
SMILES	MCF10A rereplic	Giardia killer	Vif-APOBEC3F blk	SW480 rereplic	IL1B secr inh	Vif-A3G inh
Cc1ccc(/C=C2\SC(N3CCCCC3)=NC2=O)cc1	-2%	12	6%	0%	-66*	-4%
Cc1cc(C(c2ccc(O)cc2)c2cc(C)c(O)cc2C)c(C)cc1O	u	2	5%	u	-82*	-12%
Nc1ccc(Nc2ccccc2N)cc1	27%	22	5%	u	6	-1%
O=S(=O)(c1ccccc1)c1nnn2c1nc(NCc1ccc(F)cc1)c1sccc12	x	x	2%	x	x	-2%
Cc1ccc(N(CC(C)C)S(=O)(=O)c2nnc(NC(=O)c3cccs3)s2)cc1	x	x	-8%	x	x	0%
O=C(/C=C/c1cccc([N+](=O)[O-])c1)NCCSCc1ccc(Cl)cc1Cl	3%	-24	-17%	1%	-75*	-1%
CCOc1ccccc1N1CCN(C2=C(NS(=O)(=O)c3cccs3)C(=O)c3ccccc3C2=O)CC1	23µM*	4	0%	24%	-29	-8%
COc1ccc(Cn2c(=O)c3ccccc3n3c(-c4ccc(C)cc4)nnc23)cc1	x	x	-13%	x	x	0%
O=C(C=Cc1ccccc1O)c1ccccc1O	u	9	0%	u	-97*	-21%
Cc1ccccc1NC(=O)c1c(NC(=O)Cc2ccccc2)sc2c1CCC2	x	x	1%	x	x	-8%
Cc1cccc(NC(=O)c2sc3nc(C)nc(N4CCOCC4)c3c2C)c1	x	x	-2%	x	u	-5%
S=C(Nc1cc(Cl)cc(Cl)c1)NC1CCN(Cc2ccccc2)CC1	u	u	6%	u	-66*	u
COc1ccccc1S(=O)(=O)CC(O)COc1ccc(F)cc1Cl (centres undefined)	-4%	13	8%	-1%	-62*	0%
Cc1ccc(CN(C)C(=O)c2ccc(S(=O)(=O)N(C)c3ccccc3)cc2)o1	u	-11	4%	8.2µM*	-16	-4%
Cc1c(-c2ccccc2)nc(-c2ccccc2)[nH]c1=O	-56%	12	-8%	0%	0	0%
O=C(Nc1ccc(Br)cc1)c1cc([N+](=O)[O-])cc([N+](=O)[O-])c1	0%	u	3%	3%	-101*	4%
O=C(CN1CCN(c2ccccc2Cl)CC1)NC1CCCc2ccccc21 (centres undefined)	12%	5	5%	u	-59*	-2%
CSc1ccc2c(c1)C(N1CCN(C)CC1)Cc1ccccc1S2 (centres undefined)	27µM*	-7	10%	27µM*!	u	-15%
Cc1cc(C)n(-c2nc(C)c(C)c(=O)n2CC(=O)Nc2ccc([N+](=O)[O-])cc2)n1	x	x	3%	x	x	2%
COCCN(C(=O)COC(=O)c1ccccc1Nc1ccccc1)c1c(N)n(Cc2ccccc2)c(=O)[nH]c1=O	u	-16	6%	3%	-53*	-8%
